{"source": "PubChem BioAssay (Tox21)", "note": "Records with an inconclusive call do not appear. Calls of active or inactive are those of the source. Calls come from the whole dose curve. % is set by controls: 0 for no effect and ±100 for the full control effect."}
{"molecular_target": "Peroxisome proliferator-activated receptor delta (Homo sapiens) (UniProt Q03181)", "sequence (Q03181 whole entry, looked up)": "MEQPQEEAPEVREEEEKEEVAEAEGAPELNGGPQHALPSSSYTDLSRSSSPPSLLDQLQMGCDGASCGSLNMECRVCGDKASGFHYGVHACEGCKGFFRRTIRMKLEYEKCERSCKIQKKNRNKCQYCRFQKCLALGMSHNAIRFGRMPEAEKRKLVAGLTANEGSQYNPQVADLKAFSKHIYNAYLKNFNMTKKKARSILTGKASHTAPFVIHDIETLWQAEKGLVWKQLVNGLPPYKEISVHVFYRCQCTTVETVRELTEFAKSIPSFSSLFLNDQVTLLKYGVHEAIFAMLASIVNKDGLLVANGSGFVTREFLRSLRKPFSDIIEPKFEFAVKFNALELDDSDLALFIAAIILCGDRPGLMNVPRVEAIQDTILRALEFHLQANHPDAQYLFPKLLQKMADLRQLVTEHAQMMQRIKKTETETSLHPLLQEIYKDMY", "test": "qHTS assay to identify small molecule agonists of the peroxisome proliferator-activated receptor delta (PPARd) signaling pathway (AID 743212)", "details": "HEK293H PPARd-UAS-bla, beta-lactamase FRET ratio, 17 h; series mostly up to 62.6 µM; activation: at the top concentration", "from_the_text": "U.S. Tox21 Program National Center for Advancing Translational Sciences [NCATS] NIH Chemical Genomics Center [NCGC] U.S. Environmental Protection Agency [EPA] National Institutes of Environmental Health Sciences [NIEHS] National Toxicology Program [NTP] U.S. Food and Drug Administration [FDA] Tox21 Assay Overview: The peroxisome proliferator-activated receptors (PPARs) are lipid-activated transcription factors of the nuclear receptor superfamily with three distinct subtypes namely PPAR alpha, PPAR delta (PPARd) and PPAR gamma. All these subtypes heterodimerizes with Retinoid X receptor (RXR) and have different physiological functions. […] To identify the compounds that activate PPAR-delta signaling, GeneBLAzer PPAR delta UAS-bla HEK293H cell line (Invitrogen, Carlsbad, CA, USA) containing a beta-lactamase reporter gene under the control of an Upstream Activator Sequence (UAS) was used to screen the Tox21 compound library.\nTox21 Assay Protocol Summary: PPARd-bla cells were dispensed at 3000 cells/6uL/well in 1536-well black wall/clear bottom plates using a Multidrop Combi (Thermo Fisher Scientific, Waltham, MA) dispenser. After the assay plates were incubated at 37 C and 5% CO2 for 5 h, 23 nL of compounds dissolved in DMSO, positive controls or DMSO only was transferred to the assay plate by a Pintool station (Kalypsys, San Diego, CA). The assay plates were incubated at 37C for 17 h. After 1 uL of LiveBLAzerTM B/G FRET substrate was added using a Bioraptr Flying Reagent Dispenser (FRD) workstation (Beckman Coulter, Indianapolis, IN, USA), the plates were incubated at room temperature for 2 h, and fluorescence intensity was measured by an Envision plate reader (PerkinElmer, Shelton, CT)."}
{"smiles": "CCCCOC(=O)c1ccccc1", "activation": "5.51% (inactive)"}
{"smiles": "C=C(C)C(=O)OCc1ccccc1", "activation": "4.18% (inactive)"}
{"smiles": "COc1cc2c(cc1OC)[C@@H]1CC(=O)[C@@H](CC(C)C)CN1CC2", "activation": "1.41% (inactive)"}
{"smiles": "Nc1ncnc(Nc2ccccc2)n1", "activation": "1.51% (inactive)"}
{"smiles": "O=C(O)C(=O)Cc1ccccc1", "activation": "7.52% (inactive)"}
{"smiles": "CCCCCOC(=O)CCC", "activation": "10.2% (inactive)"}
{"smiles": "CCCOC(OCCC)OCCC", "activation": "-0.468% (inactive)"}
{"smiles": "CC(N)C(=O)OC(C)(C)Cc1ccc(Cl)cc1", "note": "(stereo not given)", "activation": "-2.18% (inactive)"}
{"smiles": "CC(C)NCC(O)COc1ccc(COCCOC(C)C)cc1", "note": "(stereo not given)", "activation": "-0.537% (inactive)"}
{"smiles": "C[C@@H]1O[C@@H](O[C@@H]2[C@@H](O)[C@H](OCCc3ccc(O)c(O)c3)O[C@H](CO[C@@H]3O[C@H](CO)[C@@H](O)[C@H](O)[C@H]3O)[C@H]2OC(=O)/C=C/c2ccc(O)c(O)c2)[C@H](O)[C@H](O)[C@H]1O", "activation": "4.4% (inactive)"}
{"smiles": "CCC(C)(CCC(C)C)C(=O)O", "note": "(stereo not given)", "activation": "1.69% (inactive)"}
{"smiles": "Cc1c(I)c(=O)n(-c2ccccc2)n1C", "activation": "0.0172% (inactive)"}
{"smiles": "CCOC(=O)[C@H](CCc1ccccc1)N[C@@H](C)C(=O)N1C(=O)N(C)C[C@H]1C(=O)O", "activation": "0.441% (inactive)"}
{"smiles": "Cc1ccc2c(c1)OCC(=O)CO2", "activation": "0.822% (inactive)"}
{"smiles": "COC(=O)C1CC(=O)C(C(=O)OC)CC1=O", "note": "(stereo not given)", "activation": "3.55% [at 5.95 µM] (inactive)"}
{"smiles": "CCCCCCCC/C=C\\CCCCCCCC(=O)OCCCC", "activation": "1.99% [at 29.1 µM] (inactive)"}
{"smiles": "O=Cc1ccc(Cl)c(Cl)c1", "activation": "2.47% [at 81.1 µM] (inactive)"}
{"smiles": "O=C(O)c1ccc(Cl)cc1Cl", "activation": "-3.9% [at 81.1 µM] (inactive)"}
{"smiles": "C[C@H](N)[C@H](O)c1cccc(O)c1", "activation": "0.126% (inactive)"}
{"smiles": "CC(CN)CC(C)(C)CCN", "note": "(stereo not given)", "activation": "-1.31% [at 81.1 µM] (inactive)"}
{"smiles": "CCN(C)C(=O)Oc1cccc([C@H](C)N(C)C)c1", "activation": "0.702% (inactive)"}
{"smiles": "CC(=O)c1ccc2c(c1)Cc1ccccc1-2", "activation": "0.457% (inactive)"}
{"smiles": "CCC(C)NC(N)=O", "note": "(stereo not given)", "activation": "7.07% (inactive)"}
{"smiles": "CC(=O)/C=C/C1C(C)=CCC(C)C1(C)C", "note": "(stereo not given)", "activation": "-2.68% (inactive)"}
{"smiles": "COc1ccc(-c2cc(=O)c3c(O)cc(O[C@@H]4O[C@H](CO[C@@H]5O[C@@H](C)[C@H](O)[C@@H](O)[C@H]5O)[C@@H](O)[C@H](O)[C@H]4O)cc3o2)cc1O", "activation": "3.8% (inactive)"}
{"smiles": "CCCCCCCCC1CCC(=O)O1", "note": "(stereo not given)", "activation": "2.46% (inactive)"}
{"smiles": "CN1C(C)(C)CCCC1(C)C", "activation": "0.336% (inactive)"}
{"smiles": "OCCC(F)(F)C(F)(F)C(F)(F)C(F)(F)C(F)(F)C(F)(F)C(F)(F)C(F)(F)F", "activation": "1.08% (inactive)"}
{"smiles": "COC(=O)[C@@H]1[C@H]2C[C@H]3c4[nH]c5ccccc5c4CCN3C[C@@H]2CC[C@@H]1O", "activation": "-4.31% (inactive)"}
{"smiles": "COc1cc(NS(=O)(=O)c2ccc(N)cc2)nc(OC)n1", "activation": "-5.13% (inactive)"}
{"smiles": "CC[C@H](C)C(=O)O[C@H]1C[C@H](O)C=C2C=C[C@H](C)[C@H](CC[C@@H](O)C[C@@H](O)CC(=O)O)[C@H]21", "activation": "-1.88% (inactive)"}
{"smiles": "CCC(CC)CO", "activation": "0.505% (inactive)"}
{"smiles": "O=C1CC(c2ccc(Cl)cc2)CC(=O)N1", "activation": "0.039% (inactive)"}
{"smiles": "Cc1cccc2nccnc12", "activation": "4.05% (inactive)"}
{"smiles": "CCOCCOCCOCC", "activation": "5.59% (inactive)"}
{"smiles": "C=Cc1ccccn1", "activation": "3.48% [at 81.1 µM] (inactive)"}
{"smiles": "CC(=O)Nc1ccc(S(=O)(=O)Cl)cc1", "activation": "0.99% (inactive)"}
{"smiles": "CC(=C(CCOC(=O)C(C)C)SSC(CCOC(=O)C(C)C)=C(C)N(C=O)Cc1cnc(C)nc1N)N(C=O)Cc1cnc(C)nc1N", "activation": "1.47% (inactive)"}
{"smiles": "C[Si](C)(C)C", "activation": "-0.717% (inactive)"}
{"smiles": "CN1CCN(CC(=O)N2c3ccccc3C(=O)Nc3cccnc32)CC1", "activation": "-1.15% [at 5.95 µM] (inactive)"}
